What all share (experiment): NCI-60 one-dose screen, 48 h (100 = growth as untreated, 0 = no growth, -100 = all killed)
One test concerns NCI-H226 lung. To be noted: 10 µM.
The test system of a further test is NCI-H322M lung. The following applies: 10 µM.
The test system of another test is HOP-62 NSCLC. To be noted: 10 µM.
The test system of another test is NCI-H460 lung. The following applies: 10 µM.
A further test relates to NCI-H522 lung. The following applies: 10 µM.
For a further test, the system named is COLO 205 colon. To be noted: 10 µM.
The test system of a further test is DU-145 prostate. The following applies: 10 µM.
In a further test the test system is K-562 leukemia. To be noted: 10 µM.
Another test has as its system SF-539 CNS. To be noted: 10 µM.
A further test relates to M14 melanoma. The following applies: 10 µM.
The next test relates to HCT-15 colon. To be noted: 10 µM.
The next test concerns HT29 colon. To be noted: 10 µM.
In the next test the test system is SNB-75 CNS. The following applies: 10 µM.
The subject of another test is SNB-19 CNS. To be noted: 10 µM.
Another test relates to LOX IMVI melanoma. The following applies: 10 µM.
In another test the test system is MOLT-4 leukemia. The following applies: 10 µM.
The next test relates to SR leukemia. The following applies: 10 µM.
Another test has as its system RPMI-8226 leukemia. To be noted: 10 µM.
For the next test, the system named is SK-OV-3 ovarian. The following applies: 10 µM.
Another test concerns MDA-MB-468 breast. To be noted: 10 µM unless noted.

Molecules are shown by their SMILES. This is part of a sample that, as a whole, favours compounds with a hit. Of some 83,000 tested, about 20% had one in any assay.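 48-hour exposure, single concentration, 96-well plates; percent growth endpoint where 0 means no net growth. Active: below 10.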 Unmarked numbers belong to inactive results. Calls of active or inactive are those of the source.

As for `CC(C)(C)c1cc(/C=C2\S/C(=N/c3ncn[nH]3)NC2=O)cc(C(C)(C)C)c1O`, the growth in the test with NCI-H226 lung is 5.38% (active); in the test with NCI-H322M lung, 17%; in the test with HOP-62 NSCLC, 21.3%; with NCI-H460 lung it was 3.73% (active); in the test with NCI-H522 lung it was -23.9% (active); in the test with COLO 205 colon, 12.4%. Moreover, the growth in the test on DU-145 prostate was 32.3%; in the test on K-562 leukemia, 16.7%; in the test on SF-539 CNS, 18%; in the test on M14 melanoma it was 17.9%; with HCT-15 colon it was 11.5%; in the test on HT29 colon it was 10.7%. Moreover, the growth in the test with SNB-75 CNS is 19.3%; in the test with SNB-19 CNS it was 23.7%; with LOX IMVI melanoma, -7.75% (active); with MOLT-4 leukemia, 13.8%; with SR leukemia it was 6.04% (active); with RPMI-8226 leukemia, 8.38% (active). Moreover, the values for the growth in the test on SK-OV-3 ovarian and with MDA-MB-468 breast were 4.14% (active) and 9.25% (active), respectively.

Take `COc1cccc(O)c1/C=C1\SCc2cc3c(OC)cccc3[o+]c21`: the growth with NCI-H226 lung is 98.2%; in the test on NCI-H322M lung, 103%; in the test on HOP-62 NSCLC it was 105%; in the test on NCI-H460 lung, 127%; in the test on NCI-H522 lung it was 102%; with COLO 205 colon, 140%. Further, the growth in the test with DU-145 prostate is 114%; with K-562 leukemia it was 106%; in the test on SF-539 CNS, 98%; with M14 melanoma, 106%; with HCT-15 colon, 111%; in the test on HT29 colon, 113%. For the same compound, the growth was 115% in the test with SNB-75 CNS; 101% in the test with SNB-19 CNS; 103% with LOX IMVI melanoma; 112% in the test on MOLT-4 leukemia; 98% with SR leukemia; 107% with RPMI-8226 leukemia. Also, the growth was 118% with SK-OV-3 ovarian and 112% in the test on MDA-MB-468 breast.

Regarding `Cc1ccc2c(c1)C(=O)/C(=C/c1ccc([N+](=O)[O-])cc1)S2`, the growth in the test with NCI-H226 lung was 52.2%; in the test on NCI-H322M lung, 105%; with HOP-62 NSCLC, 92%; in the test with NCI-H460 lung it was 92.5%; with NCI-H522 lung, 82.5%; in the test on COLO 205 colon, 103%. Also, the growth in the test on DU-145 prostate is 104%; with K-562 leukemia it was 69.9%; in the test on SF-539 CNS, 96.6%; in the test on M14 melanoma, 97.3%; with HCT-15 colon, 96.2%; in the test with HT29 colon, 79.1%. Moreover, the growth in the test on SNB-75 CNS was 81.3%; in the test on SNB-19 CNS, 92.4%; with LOX IMVI melanoma, 105%; with MOLT-4 leukemia, 107%; in the test with SR leukemia, 100%; with RPMI-8226 leukemia, 65.2%. Further, the growth was 87.4% in the test on SK-OV-3 ovarian and 84% with MDA-MB-468 breast.

As to `O=C(CNC(=O)OCc1ccccc1)NCC(=O)Oc1ccc([N+](=O)[O-])cc1`, the growth in the test on MDA-MB-468 breast is 106%.

`Cc1ccc2c(c1)C(=O)/C(=C/c1c[nH]c3ccccc13)S2`: the growth in the test with NCI-H226 lung was 40.8%; with NCI-H322M lung, 72.2%; in the test with HOP-62 NSCLC, 47.4%; with NCI-H460 lung, 33.6%; with NCI-H522 lung, 11.2%; with COLO 205 colon, 67.8%. The growth in the test on DU-145 prostate was 78.2%; with K-562 leukemia, 19%; with SF-539 CNS, 48.1%; in the test on M14 melanoma, 64.2%; in the test on HCT-15 colon it was 29.5%; with HT29 colon, 55.6%. Also, the growth is 41.1% with SNB-75 CNS; 27.3% with SNB-19 CNS; 19.1% with LOX IMVI melanoma; 32% in the test with MOLT-4 leukemia; 27.1% in the test with SR leukemia; 32.3% in the test on RPMI-8226 leukemia. Also, the figures for the growth with SK-OV-3 ovarian and in the test on MDA-MB-468 breast were 84.4% and 17.8%, respectively.

Turning to `COc1cc(/C=C/C(=O)c2c(C)nc3ccccc3c2/C=C/c2ccc(C)cc2)cc(OC)c1OC`, the growth in the test on MDA-MB-468 breast is 18.9%.

For the compound `CC1(C)CC(=O)C2=C(C1)N(Cc1ccc(C(=O)O)cc1)C1=C(C(=O)CC(C)(C)C1)C2c1ccc(Cl)cc1`, the growth was 108% in the test on NCI-H226 lung; 93.7% in the test with NCI-H322M lung; 101% in the test on HOP-62 NSCLC; 104% in the test on NCI-H460 lung; 84.9% with NCI-H522 lung; 121% in the test on COLO 205 colon. Moreover, the growth is 113% in the test on DU-145 prostate; 103% in the test with K-562 leukemia; 110% in the test with SF-539 CNS; 101% in the test with M14 melanoma; 98.4% in the test with HCT-15 colon; 112% in the test with HT29 colon. In addition, the growth in the test on SNB-75 CNS is 94.5%; with SNB-19 CNS it was 112%; in the test on LOX IMVI melanoma, 61.7%; in the test with MOLT-4 leukemia, 92.9%; in the test with SR leukemia it was 99.6%; with RPMI-8226 leukemia it was 113%. For the same compound, the growth in the test with SK-OV-3 ovarian is 101%; in the test with MDA-MB-468 breast it was 103%.

For the compound `O=C(CC(=O)Nc1ccc(Oc2ncnc3scc(Nc4n[nH]c(=S)s4)c23)cc1)Nc1ccc(Cl)cc1`, the growth was 67.8% in the test on NCI-H226 lung; 94.5% with NCI-H322M lung; 89.1% in the test on HOP-62 NSCLC; 85.5% with NCI-H460 lung; 55.2% in the test with NCI-H522 lung; 88.5% with COLO 205 colon. Besides, the growth with DU-145 prostate is 97%; with K-562 leukemia, 71.3%; in the test with SF-539 CNS, 91.6%; in the test with M14 melanoma, 108%; in the test on HCT-15 colon, 66.9%; in the test with HT29 colon, 106%. Moreover, the growth with SNB-75 CNS is 87.7%; in the test with SNB-19 CNS, 87.7%; with LOX IMVI melanoma, 69%; in the test on MOLT-4 leukemia it was 60.2%; in the test with SR leukemia it was 62.2%; in the test on RPMI-8226 leukemia, 86.8%. The growth in the test on SK-OV-3 ovarian is 77.5%; in the test on MDA-MB-468 breast it was -18.5% (active).

`Cc1cc(N=C2NC(=O)S/C2=C\c2ccc(F)cc2)n[nH]1`: the growth in the test on NCI-H226 lung is 17.1%; in the test on NCI-H322M lung it was 32.3%; in the test with HOP-62 NSCLC, 26.7%; with NCI-H460 lung it was 5.74% (active); in the test on NCI-H522 lung it was -8.95% (active); in the test on COLO 205 colon, 19.2%. Besides, the growth is 30% in the test on DU-145 prostate; 15.4% with K-562 leukemia; 4.62% (active) with SF-539 CNS; -30.7% (active) with M14 melanoma; 13.9% with HCT-15 colon; 6.68% (active) with HT29 colon. Further, the growth in the test with SNB-75 CNS is 2.65% (active); with SNB-19 CNS it was 27.4%; with LOX IMVI melanoma it was -59.8% (active); in the test with MOLT-4 leukemia, 10.5%; in the test with SR leukemia it was 8.59% (active); with RPMI-8226 leukemia it was -14.7% (active). The growth in the test on SK-OV-3 ovarian is 44.3%; with MDA-MB-468 breast it was -5.57% (active).

As for `O=C(Nc1ccc(Oc2ncnc3scc(Nc4n[nH]c(=S)s4)c23)cc1)C1(C(=O)Nc2cccc(C(F)(F)F)c2)CC1`, the growth was 72.2% with NCI-H226 lung; 101% in the test on NCI-H322M lung; 92.8% with HOP-62 NSCLC; 81.9% in the test with NCI-H460 lung; 94.1% with NCI-H522 lung; 101% with COLO 205 colon. For the same compound, the growth was 106% in the test on DU-145 prostate; 102% in the test with K-562 leukemia; 96.1% in the test on SF-539 CNS; 103% in the test on M14 melanoma; 95.4% in the test on HCT-15 colon; 112% with HT29 colon. Also, the growth is 104% in the test on SNB-75 CNS; 99.6% in the test on SNB-19 CNS; 30.4% in the test with LOX IMVI melanoma; 106% with MOLT-4 leukemia; 85% in the test on SR leukemia; 110% in the test with RPMI-8226 leukemia. The results for the growth in the test with SK-OV-3 ovarian and in the test on MDA-MB-468 breast were 93.7% and -10.1% (active), respectively.

(Values after PubChem BioAssay (NCI).)
